# Bioassay records from PubChem.
# CHO-K1 Ca PAM: nonselective activator or artifact in parental CHO-K1 calcium assay; ATP EC20, Fluo-8 calcium fluorescence; 0% at ATP EC20, 100% at ATP max; activation, % at 3 µM; hit rate 0.02% among 360,000;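 active = activation above the run cutoff, the mean activation of all test compounds plus 3 SD, cut at about 40% in these data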;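 also: peak over basal fluorescence ratio in a 140 s read after ATP addition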
# CHRM1 antagonist: human CHRM1 antagonism. hit rate 1.3% among 360,000. P11229. CHO-K1 hM1, Fluo-8 calcium fluorescence, ACh EC80 antagonist. inhibition, % at 3 µM;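 active = percent inhibition above its own plate's cutoff, namely the mean of that plate's compound wells plus 3 SD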;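 also: peak over basal fluorescence ratio during 140 s after agonist addition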
# Target sequence (P11229 whole entry, looked up): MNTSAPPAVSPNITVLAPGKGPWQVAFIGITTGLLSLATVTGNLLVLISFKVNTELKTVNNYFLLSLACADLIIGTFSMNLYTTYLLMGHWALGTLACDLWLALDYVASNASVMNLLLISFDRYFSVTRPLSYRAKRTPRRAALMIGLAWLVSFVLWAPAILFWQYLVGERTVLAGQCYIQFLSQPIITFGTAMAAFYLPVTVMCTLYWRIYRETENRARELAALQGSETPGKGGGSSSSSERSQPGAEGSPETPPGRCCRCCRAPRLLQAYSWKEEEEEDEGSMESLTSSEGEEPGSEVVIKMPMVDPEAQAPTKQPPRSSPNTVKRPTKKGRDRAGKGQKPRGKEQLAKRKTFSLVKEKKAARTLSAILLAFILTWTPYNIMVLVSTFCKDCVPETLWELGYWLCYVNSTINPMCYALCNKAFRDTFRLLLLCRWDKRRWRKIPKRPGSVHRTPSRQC
# CHO-K1 Ca antag: nonselective inhibitor or artifact in parental CHO-K1 cells | AID 602250 | hit rate 0.6% among 360,000 | ATP-induced calcium, Fluo-8 fluorescence | inhibition, % at 3 µM;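 active = inhibition above a per-plate cutoff, the plate's mean sample inhibition plus 3 SD, cut at about 24% in these data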
# CHRM1 PAM: human CHRM1 positive allosteric modulation; P11229; CHO-K1 hM1, Fluo-8 calcium fluorescence, ACh EC20; 0% = ACh EC20, 100% = maximal ACh; activation, % at 3 µM; hit rate 0.088% among 360,000; in the data active = activation above about 19%, passing the limit was not always enough
# CHRM1 agonist: activates human CHRM1 receptor; CHO-K1 hM1, Fluo-8 calcium fluorescence, agonist mode; 0% DMSO, 100% acetylcholine EC100; activation, % at 3 µM; hit rate 0.33% among 360,000; AID 588814;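 active = activation above the run's mean compound activation plus 3 SD, cut at about 16% in these data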;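 also: peak over basal fluorescence ratio within a 140 s kinetic read after compound addition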
# M1 ag parental: nonselective activator or artifact in parental CHO-K1 cells | Fluo-8 calcium fluorescence; scaled to maximal ATP response, vehicle zero | activation, % at 3 µM | hit rate 0.48% among 360,000 | AID 602248; in the data active = activation above about 15%;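 also: untransfected CHO-K1 host cells lacking M1 receptor as counterscreen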
# A number is an active result; - = inactive. The list is not random: actives were taken first. Their share in the collection is about 2.4%.
SMILES,CHO-K1 Ca PAM,CHRM1 antagonist,CHO-K1 Ca antag,CHRM1 PAM,CHRM1 agonist,M1 ag parental
CN1CCN(Cc2nnc(-c3ccccc3)o2)CC1,-,-,-,-,-,-
CC[N+](C)(C)CCN(Cc1ccc(Cl)cc1)c1ccccn1,-,80,-,-,-,-
CCN1CCN(S(=O)(=O)c2cc(OC)c(Cl)cc2OC)CC1,-,-,-,-,-,-
Cc1cc(C)n(Cc2ccc(F)cc2)c(=O)c1C#N,-,-,-,-,-,-
Cc1ccccc1NC(=O)c1cc(S(=O)(=O)N2CCCCC2)cs1,-,-,-,-,-,-
CCCCCCCCCCn1cc(C(C)=O)c(=O)[nH]c1=O,-,-,-,-,-,-
CCOC(=O)N/N=C/c1c[nH]c2ccccc12,-,-,-,-,-,-
C1=C(c2ccc(-c3ccccc3)cc2)Nc2ncnn2C1c1ccco1 (configuration not stated),-,45,29,-,120,38
CC(C)CN1CCN(CCCOC(=O)Nc2cccc3ccccc23)CC1C (configuration not stated),-,32,-,-,-,-
CCOc1ccc(NC(=O)c2ccccc2CO)cc1,-,-,30,-,-,-
COc1ccc(S(=O)(=O)N(C)[C@H]2C[C@H]3c4cc(N5CCN(C)CC5)ccc4CCN3C(=O)[C@H]2[C@H](C)O)cc1,-,-,-,-,-,-
CN(C)C(=O)c1ccc(Nc2nc(-c3cccs3)nc3ccccc23)cc1,-,26,-,-,-,-
CCOC(=O)c1cc(-c2ccc(F)cc2)n(CC(=O)N2CCCC2)c1C,-,-,-,-,-,15.4
NC(=O)c1sc2nc3c(cc2c1N)CCCCCC3,-,-,-,-,-,-
O=C1Nc2ccccc2/C1=C/c1ccccc1Cl,-,-,-,-,-,-
O=C(CCCN1C(=O)/C(=C/c2cccc(Br)c2)SC1=S)N1CCOCC1,-,-,-,-,-,-
Cc1ccc(-c2ccc(CN3C(C)C(=O)N(Cc4cn(CC5CCCCC5)nn4)CCS3(=O)=O)cc2)cc1 (configuration not stated),-,-,-,-,-,-
NC(=S)N=Nc1c(O)n(Cc2ccccc2)c2ccccc12,-,-,-,-,-,-
c1ccc(Oc2cccc(OCCCCN3CCCC3)c2)cc1,-,40,-,-,-,-
COc1cc(OC)cc(-c2n[nH]c(=S)n2-c2ccc3c(c2)OCCO3)c1,-,26,-,-,-,-
O=[N+]([O-])c1ccccc1S(=O)(=O)N1CCN(C2CCN(Cc3ccccc3)CC2)CC1,-,54.2,-,-,-,-
CC(C)(C)NC(=O)CSc1nc(Cc2ccccc2)nc2ccccc12,-,-,-,-,-,-
N#CC1=C(N)Oc2cc(O)c(Cl)cc2C1c1ccccc1F (configuration not stated),-,-,-,-,26,-
NC(=O)c1nsc(C(=O)N(Cc2ccco2)C(C(=O)NCc2ccc(F)cc2)c2ccc(O)cc2)c1N (configuration not stated),-,-,-,-,-,-
CC1CN(C)C(C)C/C1=N\Oc1ccc([N+](=O)[O-])cc1 (configuration not stated),-,-,-,-,-,-
COc1ccc(C(CCNCc2ccc(OC(C)C)cc2)c2ccccc2OC)cc1 (configuration not stated),-,-,-,-,-,18
COc1ccc(C)cc1NC(=O)CN(Cc1nnc(-c2ccc(Cl)cc2)o1)C1CCCC1,-,-,-,-,-,-
Cc1c(C(=O)NCc2ccccc2)oc2ccc(S(=O)(=O)N3CCC4(CC3)OCCO4)cc12,-,-,-,-,-,-
O=C1C(=O)N(CCS(=O)(=O)c2ccccc2)c2ccc(Cl)cc21,-,-,-,-,17,-
